An excerpt weighted towards active compounds, which were near 4.7% of everything screened.
TWEAK Fn14 block: blocks TWEAK-Fn14 interaction in a reporter cell assay. TWEAK-stimulated Fn14 reporter cells, luciferase luminescence, 8 h. inhibition, % at 10 µM. 360,000 tested, 2% active; in the data active means inhibition above about 50%
HSF-1 act: increases HSF-1 driven luciferase reporter signal; activation, % at 9 µM; NIH3T3-HGL HSF-1 luciferase reporter, MG132, 8 h; 100% = twice DMSO control signal; 300,000 tested, 1.7% active;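 active means mean replicate activation of at least 50% with a set share of replicates each reaching 50%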;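 further: 0% = median of the neutral control wells and 100% = twice that signal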
LMP1 NFkB inh: Epstein-Barr LMP1 NF-kappaB reporter inhibition | LMP1-induced NF-kappaB luciferase reporter cells, luminescence | 350,000 tested, 0.69% active | AID 504558 | inhibition, % at 12.5 µM; in the data active means inhibition above about 41%;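 further: 0% = neutral control wells and 100% = reference inhibitor control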
TROY signal inh: inhibitors of TROY-dependent NF-kB signaling. Q293 LMP1-TROYcd NF-kB luciferase reporter, 4 h. inhibition, % at 10 µM. 360,000 tested, 0.98% active. AID 1347056;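 active means compounds whose plate-normalised and pattern-corrected inhibition of the luciferase reporter signal at the single screening dose is 50% or more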
HSF1 inhib: HSF1 inhibition. 300,000 tested, 0.77% active. activity change, negative = inhibition, % at 7.5 µM (by protocol). NIH3T3-HGL HSE-luciferase, MG132-induced, luminescence 8 h; stronger effect = lower value;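 active means more than half of replicate wells show activity change below -50%, luminescence cut by over half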;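 further: luciferase reports HSF-1 transcriptional activity via heat shock element; 0% = median of DMSO wells and -100% = zero luminescence signal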
HSP90 inh: blocks HSP90-mediated luciferase refolding in reticulocyte lysate; Rabbit reticulocyte lysate, luciferase refolding luminescence, 3 h; inhibition, % at 5.6 µM; 290,000 tested, 0.91% active; AID 1789;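 active means inhibition above the screen-wide mean plus 3 SD, computed separately per campaign, cut at about 16% in these data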;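 further: 0% = DMSO wells and 100% = 60 µM geldanamycin wells; inhibitors lower the luminescence because luciferase stays unfolded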
Starred values were filed as active, the others as inactive; nt = no result shown.

SMILES	TWEAK Fn14 block	HSF-1 act	LMP1 NFkB inh	TROY signal inh	HSF1 inhib	HSP90 inh
COC1CCCN(C(=O)c2ccc(OC3CCN(CCc4ccccc4)CC3)cc2)C1 (stereo not given)	1.8	-77.5	-3.7	4.9	-74.5*	-1.9
OCCC1CN(Cc2cc(F)ccc2-n2cccn2)CCN1C1CCCC1 (stereo not given)	91.2*	-20.4	3.9	8.3	-7.2	5.9
COc1cccc(-n2nnnc2SCC(=O)Nc2ccccc2OC)c1	-1.0	10.9	-1.1	-0.2	1.8	3.4
CCC1(CC)Nc2ccccc2C(=O)N1c1ccc(OC)cc1	16.7	27.8	0.2	12.8	33.5	10.6
O=C1/C(=C\c2cc(Br)cc(Br)c2O)SC(=S)N1Cc1ccccc1	10.3	-4.7	34.1	38.4	-8.3	-2.5
COc1nc(Nc2nc3ccccc3c(=O)[nH]2)nc2ccc(C)cc12	55.4*	-0.8	50.4*	1.8	6.0	4.3
Cc1ccc2c(c1)c(C)c(C)n2CC(O)Cn1nnc2ccccc21 (stereo not given)	15.2	-91.1	-35.5	35.2	-88.7*	3.1
CC(Nc1ccccc1CO)C(=O)Nc1cccc(Cl)c1Cl (stereo not given)	22.6	0.0	67.8*	40.3	1.1	-1.0
c1ccc(-c2noc(-c3ccc4c(c3)OCO4)n2)nc1	100.8*	-48.4	77.7*	85.0*	-41.8	41.1*
O=C(CCCN1C(=O)c2cccc3cccc(c23)C1=O)Nc1ccon1	-18.8	112.6*	24.7	-16.6	49.2	-2.6
Nc1ccc(C23CC4CC(CC(O)(C4)C2)C3)cc1	76.2*	-79.5	24.1	74.1*	-78.0*	4.7
CCC(Sc1ccc2nnc(-c3cccnc3)n2n1)C(=O)O (stereo not given)	6.6	-29.7	-9.6	5.7	-24.2	-3.2
CCS(=O)(=O)N1Cc2ccccc2CC1C(=O)Nc1ccc(F)c(F)c1 (stereo not given)	-15.4	59.5*	-13.4	-5.0	15.7	0.0
Cc1cc(C(=O)COC(=O)Cc2n[nH]c(=O)c3ccccc23)c(C)n1-c1ccc2c(c1)OCCO2	68.3*	-57.9	13.5	38.5	-57.2*	1.2
O=C(Nc1c2c(nn1-c1ccccc1)CS(=O)(=O)C2)c1ccc(Br)o1	7.9	nt	0.3	-9.4	nt	nt
COc1c2c(c(OC)c3ccccc13)[C@]1(OC2)O[C@H](CCO)C[C@H](O)[C@H]1O	2.0	nt	nt	4.3	nt	nt
COCCN(CCOC)Cc1cc(=O)oc2ccccc12	-3.1	nt	nt	-15.6	nt	nt
Cc1ccc(-c2cc(=O)c3cc(C)ccc3[nH]2)cc1	66.6*	11.8	23.7	15.9	7.3	11.8
O=C(CSc1nnc2scc(-c3ccccc3)n12)Nc1nsc(-c2ccc(Cl)cc2)n1	53.9*	-10.3	14.1	28.0	-6.8	0.1
CCCS(=O)(=O)NC(=O)C1(C)CCCN(C(=O)C(C)(C)Oc2ccc(Cl)cc2)C1 (stereo not given)	6.0	nt	nt	-13.3	nt	nt
Cc1ccc2c(c1)CCO[C@@]21O[C@H](CCO)C[C@H](O)[C@H]1O	2.4	nt	0.1	11.2	nt	nt
COc1ccc(-c2cn[nH]c2-c2ccc(O)cc2O)cc1OC	25.6	-15.0	4.3	10.6	-10.8	0.7
OCC1OC(n2cnc3c(/C=C(\O)c4ccccc4)ncnc32)C(O)C1O (stereo not given)	4.6	nt	-8.1	-10.8	nt	nt
CCOC(=O)CSc1ccc2nnc(-c3ccncc3)n2n1	1.2	54.8*	-0.2	-3.4	23.8	-0.2
CCOC(=O)c1c(-c2ccc(C)o2)csc1NC(=O)CSc1nncs1	11.5	95.5*	1.7	-9.4	80.3	0.5
SMILES	TWEAK Fn14 block	HSF-1 act	LMP1 NFkB inh	TROY signal inh	HSF1 inhib	HSP90 inh
COc1cc(/C=N/NC(=S)NC2CC3C=CC2C3)cc(OC)c1OC (stereo not given)	-7.3	163.8*	4.3	-2.7	123.4	-0.3
CCOC(=O)c1cnc(SCCc2ccccc2)nc1N	-4.0	88.5*	-66.1	-52.6	53.6	6.7
S=C(NCC1CCCO1)N1CCN(c2nc(-c3ccc(Cl)cc3)cs2)CC1 (stereo not given)	63.9*	17.2	19.4	25.6	5.1	-0.9
O=C1COc2ccc(S(=O)(=O)N3CCC(C(=O)NCc4ccc(F)cc4)CC3)cc2N1	13.7	0.1	2.0	12.3	-6.2	3.6
COc1ccc(/C(N)=N/OC(=O)CCc2ccccc2)cc1OC	-13.2	28.4	-0.6	-53.8	20.4	-2.7
CCOc1ncccc1C(=O)NNC(=O)c1cccc(S(=O)(=O)N2CCOCC2)c1	97.4*	nt	-3.6	11.5	nt	nt
COc1cc(OC)cc(-c2nnc(Nc3nc4c(F)cccc4s3)o2)c1	0.0	-19.7	0.9	-1.6	-11.4	5.3
O=Cc1cc(CCC(=O)O)ccc1O	-3.8	9.8	53.3*	12.3	-5.9	3.9
Cc1c(Cl)cccc1NC(=O)CSc1nc2c(c(=O)[nH]1)CCCC2	nt	60.2*	nt	nt	12.4	1.5
O=C(c1[nH]c(C(F)(F)F)nc1-c1ccccc1)N1CCN(c2ncccn2)CC1	5.2	nt	nt	-1.6	nt	nt
CCCCN(C)C(=O)C1CCC(CNS(=O)(=O)c2ccc3c(c2)CC(C)N3C(=O)C2CC2)CC1 (stereo not given)	0.4	60.8*	15.4	-0.9	14.8	-0.7
CCc1ccc(S(=O)(=O)/N=C2\C=CC(=O)c3ccccc32)cc1	nt	-47.3	nt	nt	-41.2	0.9
CN(C)S(=O)(=O)c1ccc(Cl)c(C(=O)Nc2nc3ccccc3[nH]2)c1	-6.6	6.2	-2.7	2.4	-2.1	-3.0
CCOC(=O)c1c(-c2ccccc2)csc1NC(=O)CSc1nc(N)cc(N)n1	86.4*	-7.2	-17.5	43.5	-2.1	-0.8
Cc1nc(-c2ccc(F)cc2)c(CC(=O)N(C)CC(=O)Nc2ccc(Cl)c(C(F)(F)F)c2)s1	26.1	nt	-10.7	42.7	nt	nt
O=c1c(Cl)c(Nc2cccc(Cl)c2)cnn1-c1nc2ccccc2s1	61.7*	-17.4	-5.0	26.4	-14.7	16.2*
CCC(C)N1C(=O)S/C(=C/c2ccc(N3CCOCC3)cc2C)C1=O (stereo not given)	51.2*	-2.9	-18.9	32.5	-8.5	3.7
COc1ccc(NC(=O)CCCC(=O)OCC(F)(F)C(F)F)cc1	6.6	1.0	-7.5	-6.6	-6.8	2.2
CC(O)CC(=O)OC[C@]12CC[C@H]3[C@@](C)(CC[C@H]4C(C)(C)CCC[C@]34C)[C@@H]1CC(C1=CC(=O)OC1O)O2 (stereo not given in full)	106.0*	nt	nt	88.9*	nt	nt
Cc1ccc(C(O)c2ncc(-c3ccc(Cl)cc3)[nH]2)cc1F (stereo not given)	-29.8	nt	nt	12.2	nt	nt

Bioassay records: PubChem BioAssay, several laboratories
